± gives the standard deviation.
B1: Unmod H2A variant R N D E E L N K L L G R V (peptide)
chain: RNDEELNKLLGRV
B2: Unmod H2A variant I Q A V L L P K K T E S H (peptide)
chain: IQAVLLPKKTESH
B3: Unmod H2B variant P E V S S K G A T I S K K (peptide)
chain: PEVSSKGATISKK
B4: Unmod H2A variant R N D E E L N K L L G G V (peptide)
chain: RNDEELNKLLGGV
B5: Unmod H2A variant R N D E E L N K L L G K V (peptide)
chain: RNDEELNKLLGKV
B6: Unmod H2A variant L N K L L G G V T I A Q G (peptide)
chain: LNKLLGGVTIAQG
B7: Unmod H2A variant G V L P N I Q A V L L P K (peptide)
chain: GVLPNIQAVLLPK
B8: Unmod H2A variant V T I A Q G G V L P N I Q (peptide)
chain: VTIAQGGVLPNIQ
B9: Unmod H2A variant L N K L L G K V T I A Q G (peptide)
chain: LNKLLGKVTIAQG
B10: Unmod H2B variant P E P S K S A P A P K K G (peptide)
chain: PEPSKSAPAPKKG

Molecular target: T1, HaloTag-ATRX ADD domain (163-292)
T1 chain: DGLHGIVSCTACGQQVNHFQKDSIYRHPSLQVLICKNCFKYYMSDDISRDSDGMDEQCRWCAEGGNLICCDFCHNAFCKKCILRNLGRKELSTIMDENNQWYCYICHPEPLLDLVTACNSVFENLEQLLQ
Assay: peptide microarray binding signal (635 nm), min-max normalized on array (fraction of array maximum); higher = stronger binding
Conditions: peptide region: Unmod H2A variant; binder concentration: 50 nM
How it was run: (§1)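 Histone 13-mer peptide–cellulose conjugates were printed in triplicate on nitrocellulose with a Cy3 tracer, then blocked overnight at 4°C. Arrays were probed for 1 h at 4°C with biotin-labelled HaloTag reader fusions (10 nM to 1 μM) plus streptavidin-Alexa Fluor 647, or with rabbit histone antibodies (1:10,000 to 1:2,000) plus anti-rabbit Alexa 647. An Axon GenePix 4000B scanned 635 nm for signal and 532 nm for misprints. Binding signal is the triplicate-spot mean intensity, min-max scaled per library.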

Binder | peptide microarray binding signal
B1 | 0.0189 ± 0.0014
B2 | 0.0353 ± 0.0028
B4 | 0.0156 ± 0.00038
B5 | 0.0192 ± 0.00022
B6 | 0.027 ± 0.0084
B7 | 0.0417 ± 0.0058
B8 | 0.0238 ± 0.001
B9 | 0.0216 ± 0.0016

Same assay, conditions: peptide region: Unmod H2A variant; binder concentration: 500 nM

Binder | peptide microarray binding signal
B1 | 0.00157 ± 0.00011
B2 | 0.0333 ± 0.018
B4 | 0.0164 ± 0.00093
B5 | 0.024 ± 0.0011
B6 | 0.0141 ± 0.0028
B7 | 0.0254 ± 0.026
B8 | 0.0447 ± 0.00046
B9 | 0.028 ± 0.0031

molecular target: HaloTag-ING2 PHD (mouse Ing2 200-280); assay: as above; conditions: peptide region: Unmod H2A variant; binder concentration: 10 nM
How it was run: as §1

Binder | peptide microarray binding signal
B1 | 0.00269 ± 9.9e-05
B2 | 0.0199 ± 0.00099
B4 | 0.00412 ± 5.7e-05
B5 | 0.00513 ± 0.00017
B6 | 0.00615 ± 0.00035
B7 | 0.0142 ± 0.0058
B8 | 0.0169 ± 0.00042
B9 | 0.006087 ± 5.8e-05

same assay, conditions: peptide region: Unmod H2A variant; binder concentration: 100 nM

Binder | peptide microarray binding signal
B1 | 0.0085 ± 0.00045
B2 | 0.0828 ± 0.029
B4 | 0.00397 ± 0.0011
B5 | 0.00907 ± 0.002
B6 | 0.0259 ± 0.0025
B7 | 0.0437 ± 0.0091
B8 | 0.0193 ± 0.0019
B9 | 0.032 ± 0.015

molecular target: anti-H3K4me3 antibody ab8580; assay: as above; conditions: peptide region: Unmod H2A variant; binder concentration: 1:2,000 dilution
How it was run: as §1

Binder | peptide microarray binding signal
B1 | 0.000189 ± 4.1e-06
B2 | 0.00283 ± 0.0019
B4 | 0.0091 ± 0.00022
B5 | 0.00181 ± 0.00069
B6 | 0.00748 ± 0.0012
B7 | 0.000944 ± 0.00025
B8 | 0.00821 ± 0.007
B9 | 0.00715 ± 0.00038

same assay, conditions: peptide region: Unmod H2A variant; binder concentration: 1:10,000 dilution

Binder | peptide microarray binding signal
B1 | 0.0016 ± 9.6e-05
B2 | 0.00371 ± 0.00028
B4 | 0.00171 ± 3.3e-05
B5 | 0.00217 ± 3.9e-05
B6 | 0.00177 ± 0.0002
B7 | 0.0081 ± 0.0012
B8 | 0.00451 ± 0.0005
B9 | 0.00171 ± 3.3e-05

molecular target: anti-H3K9me3 antibody ab8898; assay: as above; conditions: peptide region: Unmod H2A variant; binder concentration: 1:2,000 dilution
How it was run: as §1

Binder | peptide microarray binding signal
B1 | 0.000604 ± 2e-05
B2 | 0.00285 ± 0.00015
B4 | 0.0018 ± 0.00014
B5 | 0.00159 ± 3.2e-05
B6 | 0.0011 ± 4.3e-05
B7 | 0.00384 ± 0.00031
B8 | 0.00338 ± 0.00037
B9 | 0.00115 ± 4.6e-05

same assay, conditions: peptide region: Unmod H2A variant; binder concentration: 1:10,000 dilution

Binder | peptide microarray binding signal
B1 | 0.00173 ± 3.3e-05
B2 | 0.0045 ± 0.00048
B4 | 0.00259 ± 6.1e-05
B5 | 0.001787 ± 1.7e-05
B6 | 0.00138 ± 3.6e-05
B7 | 0.0113 ± 0.0018
B8 | 0.00306
B9 | 0.001614 ± 1.6e-05

Molecular target: T1, HaloTag-ATRX ADD domain (163-292)
Assay: as above
Conditions: peptide region: Unmod H2B variant; binder concentration: 50 nM
How it was run: as §1

Binder | peptide microarray binding signal
B3 | 0.0052 ± 0.00018
B10 | 0.00618 ± 0.00016

Same assay, conditions: peptide region: Unmod H2B variant; binder concentration: 500 nM

Binder | peptide microarray binding signal
B3 | 0.00605 ± 0.00026
B10 | 0.0115 ± 0.0012

molecular target: HaloTag-ING2 PHD (mouse Ing2 200-280); assay: as above; conditions: peptide region: Unmod H2B variant; binder concentration: 10 nM
How it was run: as §1

Binder | peptide microarray binding signal
B3 | 0.003103 ± 3e-05
B10 | 0.00406 ± 0.00015

same assay, conditions: peptide region: Unmod H2B variant; binder concentration: 100 nM

Binder | peptide microarray binding signal
B3 | 0.00468 ± 0.00025
B10 | 0.0137 ± 0.0011

molecular target: anti-H3K4me3 antibody ab8580; assay: as above; conditions: peptide region: Unmod H2B variant; binder concentration: 1:2,000 dilution
How it was run: as §1

Binder | peptide microarray binding signal
B3 | 0.00051 ± 1.5e-05
B10 | 0.000963 ± 6.3e-05

same assay, conditions: peptide region: Unmod H2B variant; binder concentration: 1:10,000 dilution

Binder | peptide microarray binding signal
B3 | 0.000742 ± 1.3e-05
B10 | 0.00126 ± 9.4e-05

molecular target: anti-H3K9me3 antibody ab8898; assay: as above; conditions: peptide region: Unmod H2B variant; binder concentration: 1:2,000 dilution
How it was run: as §1

Binder | peptide microarray binding signal
B3 | 0.000362 ± 1.3e-05
B10 | 0.000453 ± 7.5e-06

same assay, conditions: peptide region: Unmod H2B variant; binder concentration: 1:10,000 dilution

Binder | peptide microarray binding signal
B3 | 0.000634
B10 | 0.000923 ± 9.6e-06

From the supplement of paper PMC4022240
